The structures appear in SMILES notation. About 4,300 (8.3%) of roughly 52,000 compounds were called active. The entries come from a sample that favours actives as a whole. A number with no mark means an inactive call. No stated cut-off is given here; in the data, active means survival mostly below about 52% (no sharp cut-off); inactive means mostly above about 56%.

This experiment deals with DeltatarO mutant. Description: growth inhibition of S. aureus wild type versus tarO mutant, primary screen, teichoic acid synthesis inhibitors, RN4220, OD600 (AID 463173). The conditions noted are these: OD600, 18 h, active compounds read low, screened at 18.75 µg/mL (by protocol).
For the compound `O=c1c(NCCc2ccc(Cl)cc2)nccn1-c1ccccc1`, the survival is 55%.

As to `Cc1cccc(N(C)c2nc3ccccc3c3nnc(C)n23)c1`, the survival was 118%.

For the compound `Cc1ccc(C(C(=O)NC2CCCCC2)N(C(=O)Cc2c[nH]c3ccccc23)C2CC2)o1` (stereo not drawn), the survival is 94%.

On to `CCOC(=O)c1cccc(NC(=O)N2CC(CC)Oc3ccccc32)c1` (stereo not drawn), for which the survival was 54%.

For the compound `Cc1cc(C)c(NC(=O)CCn2c(=O)c3cccn3c3ccccc32)c(C)c1`, the survival was 49%.

With `CC(C)NC(=O)C1CCN(Cc2ccccc2Cl)CC1`, the survival is 92%.

Turning to `O=C(Nc1ccc(Cl)cc1)C1CCN(S(=O)(=O)c2ccc(Br)s2)CC1`, the survival was 47% (active).

Take `CCS(=O)(=O)c1ncc(Cl)c(C(=O)Nc2c(C(=O)c3ccc(C)cc3)oc3ccccc23)n1`: the survival is 50% (active).

As for `O=C(NC1CCCC1)C(c1ccsc1)N(C(=O)Cc1cccs1)c1ccccc1` (stereo not drawn), the survival was 86%.

In the case of `CCN1CCN(c2cc(C)c3cc(NC(=O)/C=C/c4cccc(OC)c4OC)ccc3n2)CC1`, the survival is 43% (active).

For `CCOc1ccc(NC(=O)CC2Nc3cccc4cccc(c34)NC2=O)cc1` (stereo not drawn), the survival is 37% (active).

`Cc1ccc(C(=O)CCCn2nnc(-c3ccncc3)n2)cc1C`: the survival is 100%.

With `COc1ccc(CCNC(=O)C(=O)NCC(c2ccc3c(c2)OCO3)N2CCOCC2)cc1OC` (stereo not drawn), the survival was 69%.

Turning to `Cc1ccc(Cl)cc1NC(=O)/C(C#N)=C/c1c(C)n(Cc2ccccc2)c2ccccc12`, the survival was 95%.

Regarding `COc1ccc(S(=O)(=O)NCCSc2nnnn2-c2ccccc2)cc1OC`, the survival is 127%.

Take `Cc1ccc(NC(=O)c2sc3nc(-c4ccncc4)ccc3c2N)cc1`: the survival is 131%.

For `CN(Cc1ccccc1)Cn1[nH]c(=O)ccc1=O`, the survival is 110%.

For the compound `COc1ccc(-c2cc(C(F)(F)F)nc(SCCC(=O)Nc3ccc(NC(C)=O)cc3)n2)cc1`, the survival was 61%.

Regarding `Cc1cc(C)cc(NS(=O)(=O)c2ccc3[nH]cc(C(=O)N4CCCCC4)c(=O)c3c2)c1`, the survival was 83%.

`O=C(O)COCC(=O)Nc1ccc2c(c1)CCC2`: the survival was 103%.

In the case of `CCc1ccc(S(=O)(=O)Nc2ccc3c(c2)n(C)c(=O)c(=O)n3C)cc1`, the survival is 79%.

With `COCCNC(=O)CCC(=O)N1Cc2cccc(OC)c2Oc2ncccc21`, the survival was 89%.

For `COc1ccc(NC(=O)Cn2c(=O)n(-c3ccc(OC)cc3)c(=O)c3ccc(C(=O)NCc4ccc(C)cc4)cc32)cc1`, the survival was 77%.

For `Cc1cc(Cl)ccc1NC(=O)CN(c1ccccc1Br)S(C)(=O)=O`, the survival is 55%.

As to `CCc1ccc(CSc2nc(-c3ccccc3OC)nc3c2Cc2c(CO)cnc(C)c2O3)cc1`, the survival was 90%.

On to `O=C(Cn1cnc2onc(-c3ccc(F)cc3)c2c1=O)Nc1ccc(F)c(Cl)c1`, for which the survival was 84%.

With `CC(=O)Nc1ccc(-c2cc(C(=O)O)c3c(-c4ccccc4)[nH]nc3n2)cc1`, the survival was 56%.

In the case of `Cc1cc(NC(=O)c2cccn2-c2nnc(N3CCCCC3)s2)ccc1Br`, the survival was 117%.

With `C#CCN1CCc2cc(OC)c(OC)cc2C1C` (stereo not drawn), the survival was 101%.

With `CCc1cc(=O)[nH]c(SCc2nc(-c3cccc(Cl)c3)no2)n1`, the survival was 49%.

In the case of `COC(=O)CN1C(=O)CSc2ccc(S(=O)(=O)Nc3cccc(Br)c3)cc21`, the survival was 37% (active).

With `O=C(CC(c1cccs1)N1Cc2ccccc2C1=O)Nc1ccc(F)c(Cl)c1` (stereo not drawn), the survival is 83%.

`COc1cc(C(=O)N2CCc3ccccc32)cc(OC)c1OC`: the survival is 104%.

Turning to `CCc1ccccc1NC(=O)c1cc(S(=O)(=O)NCCc2ccc(OC)c(OC)c2)ccc1F`, the survival is 8% (active).

For the compound `COc1cccc(NC(=O)CSc2nc(=O)n(Cc3ccco3)c3c2CCC3)c1`, the survival is 90%.

Consider `COc1cc(C(c2nnnn2C2CCCCC2)N2CCc3ccccc3C2)ccc1O` (stereo not drawn), for which the survival is 62%.

As to `CCc1nnc2c(N3CCN(c4cc(Cl)ccc4C)CC3)nc3ccccc3n12`, the survival is -5% (active).

For `COc1ccc2c(Sc3ccc(Cl)cc3)c(C(=O)NCCCN3CCCCC3)[nH]c2c1`, the survival is -1% (active).

As to `CCCCN(C)CC(O)Cn1cc(/C=C/C(=O)c2ccc(OCC)cc2)c2ccccc21` (stereo not drawn), the survival was 6% (active).

Regarding `Cc1ccc(NCc2cccn2-c2nnc(N3CCC(C(=O)NCc4ccc(OC(C)C)cc4)CC3)s2)cc1`, the survival is 69%.

Turning to `CCOC(=O)c1ccccc1NC(=O)c1ccc2c(Cl)c3c(nc2c1)CCC3`, the survival is 96%.

On to `Nc1ccc2nc(C(F)(F)F)[nH]c2c1`, for which the survival was 95%.

Take `Cc1cc(Cl)ccc1NC(=O)C(=O)NCc1ccco1`: the survival was 135%.

`CCOC(=O)C1CCCN(C(=O)c2ccccc2NC(=O)c2nsc3ccccc23)C1` (stereo not drawn): the survival is 130%.

`CCOC(=O)C1=C(CN2CCN(c3ccccc3F)CC2)NC(=O)NC1c1ccc(OC)cc1` (stereo not drawn): the survival is 70%.

Consider `COc1cccc2cc(-c3nc(-c4ccc(Cl)cc4)cs3)c(=O)oc12`, for which the survival is 83%.

In the case of `COc1ccc(-c2cc3ccc(O)c(CN4CCCC4)c3oc2=O)cc1OC`, the survival is 116%.

As to `Cc1ccc(-c2nnc(Nc3ccccc3)c3ccccc23)cc1S(=O)(=O)N1CCN(C)CC1`, the survival is 86%.

In the case of `COc1ccccc1-c1noc(-c2ccc(N3CCOCC3)c([N+](=O)[O-])c2)n1`, the survival is 100%.

For `CCOC(=O)C(C)ON1C(=O)c2ccccc2C1=O` (stereo not drawn), the survival is 86%.

On to `Cc1ccc2onc(CC(=O)N3CCN(c4ccccc4)CC3)c2c1`, for which the survival is 40% (active).

In the case of `COc1ccc(N(C)C(=O)c2nn(-c3ccc(C)cc3)c(=O)n(C)c2=O)c(OC)c1`, the survival is 82%.

As for `COc1ccc(CCN2C(=O)CN(C3CCCCCC3)C(=O)C2c2ccc(Cl)cc2)cc1OC` (stereo not drawn), the survival is 81%.

For the compound `COc1ccc(Cl)cc1NC(=O)NCCn1c(=O)oc2ccc(C)cc21`, the survival is 46% (active).

For `CCOC(=O)c1c(NC(=O)c2cc3ccccc3c(=O)o2)sc2c1CCCC2`, the survival is 45% (active).

As for `COc1ccc(OCc2nnc(SCC(=O)N(C3CCCCC3)C3CCCCC3)o2)cc1`, the survival was 72%.

`Cc1ccsc1CN(Cc1ccco1)c1cnc(S(C)(=O)=O)nc1C(=O)Nc1ccc(Cl)cc1`: the survival was 40% (active).

Take `Cc1ccc(N(C)C(=O)Cn2nc(Cc3ccncc3)c3ccccc3c2=O)cc1C`: the survival is 84%.

In the case of `COc1ccc(-c2cnnn2-c2ccc(NC(=O)c3ccc(S(=O)(=O)N(C)C)cc3)cc2)cc1`, the survival is 81%.

As to `Cc1nn2c(-c3ccco3)ccnc2c1-c1ccc(Br)cc1`, the survival is 81%.

With `CCOc1ccc(-n2c(=O)c3c4c(sc3n(CC(=O)NC(C)CC)c2=O)CCCCC4)cc1` (stereo not drawn), the survival was 98%.

With `Cc1cc(C)c2c(n1)SCCN2C(=O)Nc1ccc(C(=O)Nc2cc(Cl)ccc2C)cc1`, the survival is 97%.

Consider `CCc1ccccc1N(C)C(=O)c1cc2c(Cl)nc3ccc(C)cc3c2s1`, for which the survival was -4% (active).

Take `COc1ccc(CC(=O)Nc2nc3c(s2)CC(C(C)(C)C)CC3)cc1` (stereo not drawn): the survival is 29% (active).

Turning to `CCOC(=O)c1ccc(NC(=O)CSc2nnc3c4ccccc4n(CC)c3n2)cc1`, the survival is 72%.

`Cc1cc(C)c(NC(=O)C2CCN(c3nc4ccccc4[nH]3)CC2)c(C)c1`: the survival was 102%.

`CCCCNC(=O)CCn1c(=O)c2cccn2c2cccnc21`: the survival was 103%.

`Cc1c(-c2nsc(NC(=O)c3ccccc3)n2)nnn1-c1ccc(C(F)(F)F)c(Cl)c1`: the survival was 86%.

On to `COc1ccc(/C=C/c2nc(C#N)c(NC3CCCCC3)o2)cc1OC`, for which the survival is 36% (active).

Regarding `O=C(c1cccc(Cl)c1)N(Cc1ccco1)Cc1ccccc1Cl`, the survival is 32% (active).

In the case of `Cc1cc(C)c(S(=O)(=O)NCCc2cc3cc(C)c(C)cc3[nH]c2=O)c(C)c1`, the survival was 63%.

For `COc1ccc(-c2cccc(NS(=O)(=O)c3cc(C)ccc3OC)c2)nn1`, the survival is 122%.

On to `Cc1ccc(CNC(=O)CN(c2ccc(C)cc2)S(=O)(=O)c2c(C)nn(C)c2C)cc1`, for which the survival is 73%.

Take `CCC1CCCCN1C(=O)Cn1c(=O)n(CCCCCC(=O)NCc2ccccc2)c(=O)c2sccc21` (stereo not drawn): the survival is 69%.

Consider `CCc1ccc(-n2c(CCC(=O)O)ccc2-c2ccc(F)cc2)cc1`, for which the survival was 29% (active).

With `CC1CCC(NC(=O)c2ccc(CS(=O)(=O)c3cccc(C(F)(F)F)c3)o2)CC1` (stereo not drawn), the survival was 75%.

In the case of `O=C(Nc1ccccc1)C(Cc1ccccc1)N1Cc2ccccc2C1=O` (stereo not drawn), the survival was 77%.

With `Cc1cc(C)c(NC(=O)Cn2c(=O)n(-c3cccc(C(F)(F)F)c3)c(=O)c3c(C)c(C)sc32)c(C)c1`, the survival was 92%.

Regarding `COc1ccc(C(=O)OCc2cc(=O)n3nc(-c4cccs4)sc3n2)cc1`, the survival was 60%.

In the case of `Cc1ccc2c(=O)cc(C(=O)Nc3sc4c(c3C(=O)NCc3ccccc3)CCCC4)oc2c1C`, the survival is 89%.

With `CCOc1ccccc1N(C)C(=O)c1c2c(nc3ccccc13)C(=O)N(C1CCCCC1)C2`, the survival was 92%.

As to `Cc1ccc(Cn2c(=O)n(-c3cccc(C(F)(F)F)c3)c(=O)c3c(C)c(C)sc32)c(C)c1`, the survival is 97%.

As for `Cc1ccc(CS(=O)(=O)c2ncc(Cl)c(C(=O)Nc3nc4ccc(C)cc4s3)n2)cc1`, the survival was 6% (active).

With `Cc1ccc(Cn2nnc3sc4c(c3c2=O)CCC(C)C4)cc1` (stereo not drawn), the survival was 54% (active).

On to `Cc1ccc(CNc2nc3ccccc3c3nc(-c4cccc(C)c4)nn23)cc1`, for which the survival is 18% (active).

Consider `COc1cc2ccccc2cc1C(=O)Nc1ccc2oc(-c3cccc(Cl)c3Cl)nc2c1`, for which the survival was 56%.

As for `C=CCNCc1cc2cc(OCC)ccc2[nH]c1=O`, the survival is 97%.

Consider `COc1cc(OC)c(NS(=O)(=O)c2c(C(=O)N3CCCCCC3)c(C)n(C)c2C)cc1Cl`, for which the survival is 68%.

Consider `COc1ccc2c(c1)CC(C(=O)NCCN1CCN(c3ccccc3F)CC1)CO2` (stereo not drawn), for which the survival was 47% (active).

For the compound `Cn1nccc1C(=O)NCc1ccc2c(c1)CCN2C(=O)c1ccc(F)cc1`, the survival is 65%.

Regarding `CN1C(=O)c2ccccc2Sc2ccc(NC(=O)N3CCN(c4cccc(Cl)c4)CC3)cc21`, the survival is 87%.

As to `CCOC(=O)c1c(C)[nH]c(C)c1S(=O)(=O)NCC(=O)Nc1ccc(C)cc1C`, the survival is 72%.

`CC(C)(C)C1CCc2nc(NC(=O)COc3ccccc3[N+](=O)[O-])sc2C1` (stereo not drawn): the survival is 106%.

Source of the values: PubChem BioAssay AID463173 (ICCB-Longwood Screening Facility, Harvard Medical School, 2010).
